The values that follow come from PubChem BioAssay AID1159580 (chemical genetic matrix, 2015).

This experiment is described as follows: chemical genetic growth profiling, strain panel (AID 1159580).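 Note: tested at 20 µM; growth read once vehicle control cultures reached saturation at 30 °C; 1 = growth at the plate median or of vehicle wells; lower values mean less growth of the strain.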 The conditions noted are these: S. cerevisiae deletion strains, growth OD.

The whole screen tested about 5,500 compounds, of which about 2,000 (36%) were called active. Another 18% or so got no clear call; they are omitted. This is one part of the list. Values without a mark were called inactive. Cut-off read from the data, not from the text of the source: active = normalized growth mostly below about 0.91 (no sharp cut-off); inconclusive = no clear call, values can overlap the other calls; inactive = mostly above about 0.92.

Consider `O=C1CCc2ccc(OCCCCN3CCN(c4cccc(Cl)c4Cl)CC3)cc2N1`, for which the normalized growth is 1.03 (locus YHR030C, strain SLT2, hits give low values); 0.961 (locus YHR079C, strain IRE1, hits give low values); 0.955 (locus YJL095W, strain BCK1, hits give low values); 0.927 (locus YJR066W, strain TOR1, hits give low values); 0.959 (locus YLR113W, strain HOG1, hits give low values); 0.894 (locus YNL183C, strain NPR1, hits give low values). Also, the normalized growth by setting is: (locus YOR231W, strain MKK1, hits give low values) 0.97; (locus YPL256C, strain CLN2, hits give low values) 0.975.

As for `CN1CCN(C2Cc3ccccc3Sc3ccc(Cl)cc32)CC1` (stereo not given), the normalized growth was 0.883 (active) (locus YAL013W, strain DEP1, hits give low values); 1 (locus YAL040C, strain CLN3, hits give low values); 0.897 (locus YDR363W, strain ESC2, hits give low values); 1.04 (locus YER002W, strain NOP16, hits give low values); 0.881 (active) (locus YJR075W, strain HOC1, hits give low values); 1.01 (locus YMR307W, strain GAS1, hits give low values). Also, the normalized growth (locus YNL153C, strain GIM3, hits give low values) is 0.587 (active); the normalized growth (locus YNL175C, strain NOP13, hits give low values) was 0.915; the normalized growth (locus YNL197C, strain WHI3, hits give low values) was 0.989; the normalized growth (locus YNL224C, strain SQS1, hits give low values) was 1.01; the normalized growth (locus YOR083W, strain WHI5 (second series), hits give low values) is 0.668 (active); the normalized growth (locus YPL055C, strain LGE1, hits give low values) is 0.923.
